# Only a selection was taken, and hits are over-represented in it overall.
# Pf Dd2 inh – Plasmodium falciparum Dd2 growth inhibition; P. falciparum Dd2 growth, SYBR Green, 72 h; Potency, µM (doses to about 28.9 µM), actives largely listed as inhibitors; 4.3% of 120,000 active; AID 1347417; active = well fitted inhibition curve with a large enough effect; also: nearly all actives have a fitted effect of over 65% in size
#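 Readout: SYBR Green fluorescence, 485 nm excitation, 535 nm emission, after ~16 h lysis at 37C. Before that, Dd2-infected red cells (2.5% hematocrit) grew 72 h with compound, 29 uM top final concentration.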
# Numbers stand for hits; – = inactive; [ ] = another dose, or the depositor's remark.
SMILES,Pf Dd2 inh
COc1ccc(-n2nc3ccc(NC(=O)c4cc5ccccc5o4)cc3n2)cc1Cl,–
CN(C)c1cccc(NC(=O)Cn2c3c(c(=O)n2Cc2ccccc2)CCN(Cc2ccccc2)C3)c1,–
COc1ccc2nc(C)cc(Nc3ccc(Cl)c(Cl)c3)c2c1,1µM
CCn1c(=N)n(CCOc2ccc(Br)cc2)c2ccccc21,5µM
O=C(Cc1c(F)cccc1Cl)Nc1ccc2ncnc(N3CCCC3)c2c1,–
CCCCCCOc1ccc(C2C(=O)N(C3CCCCC3)CC(=O)N2C2CCCCC2)cc1 (stereo not given),–
Cn1nccc1C(=O)N1CCCC(c2nnnn2C)C1 (stereo not given),–
CC(C)CN1C(=O)c2cccn2CC1C(=O)N1CCN(Cc2ccc3c(c2)OCO3)CC1 (stereo not given),–
CCOc1ccc(C(=O)N2CCN(c3cc(-c4ccc(F)cc4)[nH]n3)CC2)cc1OCC,–
O=C(C1CCOCC1)N1CCOC[C@H](Oc2ccc(C(F)(F)F)cn2)C1,–
COc1cccc(C2Cn3nnc(-c4nc(-c5ccccc5C)no4)c3CO2)c1 (stereo not given),–
COc1ccc(C(=O)N2CCC(N3C(=O)[C@H](OC)[C@@H]3c3ccncc3)CC2)c(OC)n1,–
CCn1nccc1C(=O)N1CCCN(S(C)(=O)=O)C(c2ccccc2)CC(=O)NCC1 (stereo not given),–
COc1ccc(Cl)cc1C(=O)N1CC[C@@H]2CN(S(C)(=O)=O)[C@@H]2C1,–
COC(=O)Cc1c(C)c2ccc3c(c2oc1=O)CN(Cc1ccccc1Cl)CO3,7.1µM
CCCC(C)N1CC2(CCN(C(=O)c3sc(C)nc3CC)CC2)OC1=O (stereo not given),–
Cc1ccc(C)c(-n2nc(-c3c(C)nc4scc(CC(=O)NCc5ccco5)n4c3=O)cc2C)c1,–
COc1cccc(CC(=O)Nc2ccc3c(N4CCCCC4)ncnc3c2)c1,11µM
Cc1noc(C)c1-c1cc(-c2ccncc2)cn2cncc12,–
COCCNC(=O)c1ccc(OC2CCN(Cc3ccc(C)s3)CC2)c(Cl)c1,6.3µM
O=C(Nc1ccccc1)N[C@H]1[C@H](O)[C@@H](Sc2ccccc2)[C@@H]2OC[C@H]1O2,–
CC(=O)N1CC2(CCCCN2Cc2ccc(Cl)cc2)Cc2ccccc21 (stereo not given),–
CCc1ccc(C2Sc3ccccc3NC3=C2C(=O)c2ccccc23)cc1 (stereo not given),2µM
COc1ccc(Cn2c(SCc3ccc(C(=O)NCc4cccs4)cc3)nc3ccncc32)cc1,7.94µM
CC(C)OCCCNC(=O)C1Cn2cccc2C(=O)N1Cc1cccnc1 (stereo not given),–
SMILES,Pf Dd2 inh
COc1cc(CNC(C)Cn2nc(C)cc2C)ccc1OCCN1CCCC1 (stereo not given),3.5µM
O=C(Nc1cc2c(cc1C(=O)c1ccccc1Cl)OCCO2)c1ccc(Br)cc1,–
Cc1ccc(S(=O)(=O)N2CCC(Oc3ccc(C(N)=O)cn3)CC2)cc1,–
COc1ccc(CNC(=O)CCCn2c(SCC(N)=O)nc3cc4c(cc3c2=O)OCO4)cc1,–
CC(C)(C)CC(=O)N1CCC(O)(c2csc(CN3CCc4ccccc4C3)n2)CC1,–
COc1ccc(-c2nc(N3CCOCC3)cc3c2CN(Cc2ccccc2)C3=O)cn1,–
CCn1c(C2CCCN(C(=O)c3sc(C(C)C)nc3C)C2)nn(C)c1=O (stereo not given),–
CCN1CCN(CC(O)COc2cccc(CNCCc3cccc(C)n3)c2)CC1 (stereo not given),–
Cc1ccc(C(=O)N2CCCN(S(=O)(=O)c3ccccc3)CCC(=O)NCC2)cn1,–
CCc1ccc(-c2nn(CC(=O)NC3CCCCC3)c3c2cnc2ccc(F)cc23)cc1,–
O=C(c1cccc(F)c1)N1CCC(Oc2ccccc2-c2nc(C3CCOCC3)no2)C1 (stereo not given),–
COCC1CN(S(=O)(=O)c2cccs2)CC12CCNCC2 (stereo not given),–
COCCCNc1nc2c(S(=O)(=O)c3ccccc3)nnn2c2ccc(Cl)cc12,–
O=C1CC2CCCC(C1)N2C(=O)c1ccccc1F,–
CCOC(=O)c1c(C)[nH]c(C)c1S(=O)(=O)N1CCC(C(=O)Nc2ccc(OC)c(OC)c2)CC1,–
Cc1ccc(NC(=O)CSc2nnc(C)s2)c(C)c1,–
N#Cc1cccc(NC(=O)Nc2ccc3n(c2=O)C[C@H]2C[C@@H]3CN(C3CCOCC3)C2)c1,–
COc1ccccc1N(Cc1cc2cccc(C)c2[nH]c1=O)C(=O)c1cccc(Cl)c1,–
COc1cc(Cl)ccc1C(=O)N1CC[C@@H]2CN(S(C)(=O)=O)[C@@H]2C1,–
O=C1[C@@H]2C[C@@H](CN2Cc2nccs2)Oc2ccccc2N1CC1CC1,–
COc1ccccc1CNC(=O)c1ccc(CSc2nc3ccncc3n2Cc2cccc(F)c2)cc1,3.55µM
